Common to all, as to conditions: concentration: 10 µM; 24 h
Experiment [1] deals with HCC1569. Kind of experiment: cell number relative to DMSO (% of DMSO); higher = more cells (less growth inhibition / toxicity). In short, it runs like this: (§1)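 H1.0 nuclear intensity or cell number is stated as percent of the plate control, based on the median of replicates, and HCC1569 values were smoothed for positional effects. These came from HCC1569 and TDF cells treated with compounds at 10 µM for 24 h at 37 °C in triplicate, then fixed in 3.7% formaldehyde and stained with a rabbit anti-H1.0 antibody, an AlexaFluor 647 secondary and DAPI.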

In experiment [2] the test system is TDF. The experiment is described as above. In short, it runs like this:
as §1

Experiment [3] concerns TDF. Kind of experiment: H1.0 immunofluorescence intensity relative to DMSO (% of DMSO); higher = stronger H1.0 induction, active = 120 or more. The method, boiled down:
as §1

Experiment [4] concerns HCC1569. Briefly: H1.0 immunofluorescence intensity relative to DMSO (% of DMSO); higher = stronger H1.0 induction, active = 140 or more. In short, it runs like this: as §1

Molecules are shown by their SMILES. ± gives the standard deviation of the averaged measurements.
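For H1.0 immunofluorescence intensity relative to DMSO in this document: TDF is a line of transformed human dermal fibroblasts of mesenchymal origin.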
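For cell number relative to DMSO in this document: TDF denotes transformed human dermal fibroblasts of mesenchymal origin.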

With `COc1ccccc1CNCCCCCCNCCCCCCCCNCCCCCCNCc1ccccc1OC.Cl.Cl.Cl.Cl` [Methoctramine tetrahydrochloride], the cell number in experiment [1] worked out at 104; in experiment [2], 87.6. For the same compound, the H1.0 immunofluorescence intensity is 103 (inactive) in experiment [3] and 98 (inactive) in experiment [4].
For `CC=Cc1ccc(OC)cc1` [Anethole, trans-], in that order: 96.1, 81.4, 107 (inactive) and 105 (inactive).
As for `NC(CCCP(=O)(O)O)C(=O)O` (racemic), the cell number is 103 in experiment [1] and 105 in experiment [2]. Further, the H1.0 immunofluorescence intensity in experiment [3] was 94 (inactive); in experiment [4] it was 93.7 (inactive).
For `CN(C)C(=S)NN=C(c1ccccn1)c1ccccn1` [(Z)-di(2-pyridinyl)methanone N,N-dimethylthiosemicarbazone], in that order: 75.1, 52.4, 107 (inactive) and 106 (inactive).
The like results for `Cn1c(=O)c2[nH]c(C3CCCC3)nc2n(C)c1=O` [8-Cyclopentyl-1,3-dimethylxanthine] were, in that order, 97.7, 99.4, 98.6 (inactive) and 102 (inactive).
The like results for `CCN(CC)C(C)C(=O)N1c2ccccc2Sc2ccccc21.Cl` (stereo not drawn) [10-(alpha-Diethylaminopropionyl)-phenothiazine hydrochloride] were, in that order, 93.7, 99, 98.5 (inactive) and 85.9 (inactive).
Regarding `CNC1C(OC2OC(CO)C(N)C(O)C2O)OC2CC(N)C(OC3C(N)CC(N)C(O)C3O)OC2C1O` (stereo unspecified) [Apramycin], the figures for the cell number in experiment [1] and in experiment [2] were 106 and 96.3, respectively. The H1.0 immunofluorescence intensity in experiment [3] is 98.5 (inactive); in experiment [4], 117 (inactive).
The like results for `OC1(c2ccc(Cl)cc2)CCN(Cc2c[nH]c3ccccc23)CC1` were, in that order, 94.6, 93, 106 (inactive) and 103 (inactive).
The like results for `Nc1ccc(-c2cccc3c(=O)cc(N4CCOCC4)oc23)cc1` were, in that order, 78.1, 99.3, 82.5 (inactive) and 156 (active).
The like results for `COc1c(C)c2c(c(O)c1CC=C(C)CCC(=O)O)C(=O)OC2` [Mycophenolic Acid] were, in that order, 78.3 ± 3.8, 63.3 ± 4.9, 104 (inactive) and 116 (inactive).
For `CCCCCCCCCCCCCCCCCCCCC(=O)O` [Heneicosanoic acid], the cell number came to 102 in experiment [1] and 95.5 in experiment [2]. Also, the H1.0 immunofluorescence intensity in experiment [3] is 98.5 (inactive); in experiment [4] it was 103 (inactive).
Consider `c1ccc2c(Oc3nc(Nc4ccc(N5CCOCC5)cc4)c4ncn(C5CCCCC5)c4n3)cccc2c1`, for which the results for the cell number in experiment [1] and in experiment [2] were 84.3 and 92.2, respectively. For the same compound, the H1.0 immunofluorescence intensity is 101 (inactive) in experiment [3] and 150 (active) in experiment [4].
For `Cl.Cl.O=S(=O)(c1cccc2cnccc12)N1CCCNCC1`, in that order: 107, 95, 99.5 (inactive) and 94.3 (inactive).
The like results for `CON=C(C(=O)NC1C(=O)N2C(C(=O)[O-])=C(C[N+]3(C)CCCC3)CSC12)c1csc(N)n1` (stereo unspecified) [Cefepime] were, in that order, 99.6, 97, 91.1 (inactive) and 110 (inactive).
The like results for `CCCCCCCCCCCCCCC(F)C(=O)O` (stereo unspecified) [2-Fluoropalmitic acid] were, in that order, 105, 102, 99.7 (inactive) and 104 (inactive).
Take `CCCCNC(=O)NS(=O)(=O)c1ccc(C)cc1` [Tolbutamide]: the cell number in experiment [1] stood at 102 ± 3.9; in experiment [2], 108 ± 11. Besides, the H1.0 immunofluorescence intensity was 93 (inactive) in experiment [3] and 101 (inactive) in experiment [4].
For `CC1CCC2(OC1)OC1CC3C4CCC5CC(O)CCC5(C)C4CCC3(C)C1C2C` (stereo unspecified) [Sarsasapogenin], in that order: 100, 105, 106 (inactive) and 107 (inactive).
Take `CC(C)CCN1c2nc(Nc3cc(F)c(O)c(F)c3)ncc2N(C)C(=O)C1C` (stereo unspecified): the cell number in experiment [1] was 65; in experiment [2], 29.6. Besides, the H1.0 immunofluorescence intensity in experiment [3] is 131 (active); in experiment [4], 148 (active).
For `CCCCCCCCCCCCCCCC(=O)OCC(O)C1OC(=O)C(O)=C1O` (stereo unspecified) [Ascorbyl palmitate], in that order: 98.6, 105, 96.1 (inactive) and 102 (inactive).
`O=C1NC(c2cccc([N+](=O)[O-])c2)=CCN1c1ccccc1O`: the cell number in experiment [1] and in experiment [2] was 104 each time. Besides, the H1.0 immunofluorescence intensity in experiment [3] was 95.6 (inactive); in experiment [4], 94.9 (inactive).
Consider `CNCCC(Oc1ccc(C(F)(F)F)cc1)c1ccccc1.Cl` (stereo not drawn) [S-(+)-Fluoxetine hydrochloride], for which the cell number in experiment [1] came out at 91.2; in experiment [2] it was 93.3. Moreover, the H1.0 immunofluorescence intensity in experiment [3] is 107 (inactive); in experiment [4], 111 (inactive).
For `CCCCCC#CCC#CCC#CCC#CCCCC(=O)O` [5,8,11,14-Eicosatetraynoic acid], in that order: 105, 86.7, 93.3 (inactive) and 103 (inactive).
The like results for `Cc1scc2c1N(C(=O)CN1CCN(C)CC1)c1ccccc1NC2=O.Cl.Cl` [Telenzepine.2HCl] were, in that order, 101, 99.1, 96.6 (inactive) and 103 (inactive).
The like results for `CN1CCN(CCCCN2C(=O)CN(/N=C/c3ccc(-c4ccc(Cl)cc4)o3)C2=O)CC1.Cl.Cl` were, in that order, 98.2, 102, 92.6 (inactive) and 115 (inactive).

(Values after the supplement of paper PMC7156485.)
